# Test system: Caenorhabditis elegans dauer (daf-2(e1370))
# Assay: proportion of mobile C. elegans dauer larvae relative to DMSO control (fraction of DMSO control); higher = more viable, less nematicidal, active = 0.63 or less; extreme values may be limits of the assay
# Conditions: 60 µM; 5 days; temperature: 20 °C
# How it was run: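 Compound was added by pinning to 60 µM final, giving 0.6% v/v DMSO, in 96-well plates containing about 20 C. elegans dauers per well in liquid NGM. These dauers came from synchronized larvae held on MYOB plates with E. coli OP50 for 48 h at 25 °C. Plates were sealed and shaken at 200 rpm at 20 °C for 5 days. Under a dissection microscope, the proportion of mobile worms was scored relative to DMSO wells, and two biological replicates were averaged.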
row,SMILES,proportion of mobile C. elegans dauer larvae
1,CCOc1ccccc1-c1nc(-c2cccc(C)c2)no1,1 (inactive)
2,CCOC(=O)c1sc(NC(=O)CSc2nnc(-c3ccc(Cl)cc3)o2)c(C(=O)OCC)c1C,1 (inactive)
3,CC(Oc1ccccc1)c1nc(-c2cccnc2)no1 (centres undefined),1 (inactive)
4,Cc1cccc(-c2noc(COc3ccc(Cl)cc3)n2)c1,1 (inactive)
5,COc1cccc(-c2noc(COc3cccc(C)c3)n2)c1,1 (inactive)
6,CC(C)(C)c1ccc(-c2noc(COc3ccccc3)n2)cc1,1 (inactive)
7,Cc1ccccc1-c1noc(-c2ccccc2C(=O)NCc2ccccc2)n1,1 (inactive)
8,CN(C(=O)CSc1nnc(-c2ccccc2)o1)c1ccccc1,1 (inactive)
9,Clc1ccc(SCc2nc(-c3cccnc3)no2)cc1,0.156 (active)
10,Brc1ccc(-c2noc(-c3ccco3)n2)o1,0.391 (active)
11,COc1cccc(-c2noc(CSc3ccc(Cl)cc3)n2)c1,1 (inactive)
12,Cc1ccc(-c2nnc(SCc3ccccc3C#N)o2)cc1,1 (inactive)
13,CC(C)(C)C(=O)CSc1nnc(-c2ccc(Cl)cc2Cl)o1,1 (inactive)
14,CCOc1nc(-c2ccccc2)ccc1-c1noc(CC)n1,1 (inactive)
15,Fc1cccc(Cl)c1CSc1nnc(-c2ccccc2Cl)o1,1 (inactive)
16,Cc1ccccc1CSc1nnc(-c2ccccc2)o1,1 (inactive)
17,COc1nc(-c2ccccc2)ccc1-c1noc(C(C)C)n1,1 (inactive)
18,Clc1ccc(OCc2nc(-c3ccccc3)no2)c(Br)c1,1 (inactive)
19,COc1ccccc1-c1nc(-c2ccc(Cl)cc2)no1,1 (inactive)
20,Cc1cccc(-c2noc(-c3ccc(C)c(Cl)c3)n2)c1,1 (inactive)

row,SMILES,proportion of mobile C. elegans dauer larvae
1,COc1cccc(NC(=O)c2ccccc2-c2nc(-c3ccccc3Cl)no2)c1,1 (inactive)
2,COc1ccc(-c2noc(COc3ccc(Br)c(C)c3)n2)cc1,1 (inactive)
3,O=C(CSc1nnc(-c2ccccc2)o1)NC1CCCCC1,1 (inactive)
4,Cc1ccc(CSc2nnc(-c3ccco3)o2)c(C)c1,1 (inactive)
5,Cc1cccc(-c2noc(-c3ccc4c(c3)OCO4)n2)c1,1 (inactive)
6,Cc1cc(Cl)ccc1OCc1nc(-c2cccnc2)no1,1 (inactive)
7,CCCc1nnc(CSc2nnc(-c3ccc(Cl)cc3)o2)o1,1 (inactive)
8,c1csc(-c2nnc(-c3cccs3)o2)c1,0.786 (inactive)
9,Cc1ccc(-c2nc(-c3ccccc3Cl)no2)cc1,1 (inactive)
10,O=C(CSc1nnc(-c2ccncc2)o1)Nc1ccccc1Cl,1 (inactive)
11,Clc1ccc(-c2nc(-c3cccnc3)no2)c(Cl)c1,0.625 (active)
12,COc1ccccc1-c1nc(-c2ccccc2)no1,1 (inactive)
13,Cc1cccc(-c2noc(-c3ccccc3Cl)n2)c1,1 (inactive)
14,O=C(CSc1nnc(-c2cccnc2)o1)c1ccc(Br)cc1,1 (inactive)
15,COc1ccc(-c2nnc(SCc3ccc(C#N)cc3)o2)cc1,1 (inactive)
16,Cc1ccc(-c2nc(-c3cccnc3)no2)c(C)c1,0.0769 (active)
17,Cc1ccccc1OCc1nc(-c2ccc(NC(=O)c3ccc(Br)o3)cc2)no1,1 (inactive)
18,Cc1cc(OCc2nc(-c3cccnc3)no2)ccc1Cl,1 (inactive)
19,CCOc1ccccc1-c1nnc(SCc2ccccc2)o1,1 (inactive)
